The campaign covered roughly 290,000 compounds. About 1,800 (0.62%) were called active. The sample as a whole holds a higher share of actives than the screen did. Unmarked numbers belong to inactive results. Rule as the data show it: active = inhibition above about 50%; inactive = the rest.

From PubChem BioAssay AID1566 (Sanford-Burnham Center for Chemical Genomics, 2009) come the findings set out here.

The assay is described as follows: NOD2 signaling inhibitors, cell-based, luminescence, uHTS, HEK293 (AID 1566). To be noted: HEK293 NOD2/NF-kB luciferase reporter, at 4 µM, hits give high values. A general note: Reporter assays use an easily measured gene product as a stand-in for the process of interest.
As a reminder, the inhibition is the drop in the measured response relative to a control, in per cent. Consider `CC1(CC(=O)N/N=C/c2ccc(-c3ccc(C(=O)O)cc3)o2)OCCO1`, for which the inhibition was 17.9%.

In the case of `O=C(CSc1nc2ccccc2c(=O)[nH]1)Nc1cccc([N+](=O)[O-])c1`, the inhibition was 19.4%.

As to `Fc1ccc2[nH]c3c(NCc4ccccc4)ncnc3c2c1`, the inhibition is 62.7% (active).

For `Cc1cccc(NC(=O)CCC(=O)Nc2nnc(C(F)(F)F)s2)c1`, the inhibition was 8.6%.

Take `Cc1ccccc1NC(=S)NNc1ncc(C(F)(F)F)cc1Cl`: the inhibition is 4.9%.

As to `Clc1ccc2c(NCc3ccco3)ncnc2c1`, the inhibition was 18.8%.

With `O=C(Nc1cccc2ccccc12)c1ccccc1Cl`, the inhibition is -7.8%.

For `N/C(=N\OC(=O)c1ccccc1)c1ccccn1`, the inhibition is -52.6%.

Regarding `O=C(/C=C/c1cn(-c2ccccc2)nc1-c1cccnc1)N1CCCCC1`, the inhibition was 10%.

Consider `Cc1cc2oc3c(c(=O)c2cc1C)C(c1ccc(C(C)C)cc1)N(CCCN1CCOCC1)C3=O` (stereo not given), for which the inhibition is 0.6%.

With `CCN1CCN(C2=C(NS(=O)(=O)c3ccc(Br)cc3)C(=O)c3ccccc3C2=O)CC1`, the inhibition is 50.9% (active).

On to `O=C(Oc1ccc(Cl)c2cccnc12)c1cccc([N+](=O)[O-])c1`, for which the inhibition is 13.8%.

Take `COc1ccc(-n2ncc3c(N4CCC(C(N)=O)CC4)ncnc32)cc1`: the inhibition was -46.4%.

As to `Cc1ccc(SCC2(O)CCN(S(=O)(=O)c3ccc(Cl)cc3)CC2)cc1`, the inhibition is 17.7%.

Take `COc1ccc(S(=O)(=O)Nc2cc(OC)c(NC(=O)c3ccco3)cc2OC)cc1`: the inhibition was 19.5%.

As to `N[C@@H](CO)c1nnc([C@H](CC(=O)O)NC(=O)C2CCNCC2)o1`, the inhibition was -3.6%.

In the case of `CCOC(=O)CSc1nc(C)c2ccccc2n1`, the inhibition is 3.1%.

For the molecule `CC(=O)N(c1ccccc1)C1CCCC1`, the inhibition is 16.4%.

As for `COCCSc1nnc(NC(=O)C2CC(=O)N(CCc3ccc(F)cc3)C2)s1` (stereo not given), the inhibition was 16.7%.

On to `COc1ccccc1CNC(=O)c1cn(C)c2ccc(S(=O)(=O)N3CCCCC3)cc2c1=O`, for which the inhibition is -7.1%.

Turning to `CCN(CC)c1ccc2cc(C(N)=O)c(=O)oc2c1`, the inhibition was -17.6%.

As for `Cc1ccc(-n2nnc3c(=O)n(CC(=O)NCc4ccco4)cnc32)cc1`, the inhibition was 17.7%.

Consider `Cc1ccc(S(=O)(=O)NCc2ccc(C(=O)N3CCN(c4ccccc4)CC3)cc2)cc1`, for which the inhibition is 12.6%.

As for `CCCCN(CC)CCCNC(=O)Cn1nc(Cc2ccncc2)c2ccccc2c1=O`, the inhibition is 2.4%.

On to `Cc1sc2ncnc(NCC(O)c3ccccc3)c2c1C` (stereo not given), for which the inhibition was 40.2%.

With `Cc1ccc(CCNC(=O)C23C[C@H]4C[C@@H](C2)CC(n2nnc(C)n2)(C4)C3)cc1`, the inhibition was 8.2%.

Consider `COc1ccccc1C(=O)N1CCN(c2cccc(Cl)c2)CC1`, for which the inhibition is 3.1%.

Regarding `O=C(Nc1ccc2cn[nH]c2c1)c1ccc(Cl)c(S(=O)(=O)N2CCOCC2)c1`, the inhibition was -3.7%.

For `N#C/C(=C\Nc1ccc(F)c(Cl)c1)S(=O)(=O)c1ccccn1`, the inhibition is 0.9%.

Consider `Cc1nn(C(=O)CCCn2cc([N+](=O)[O-])cn2)c(C)c1Cl`, for which the inhibition was 16.7%.

In the case of `CCOC(=O)Cc1csc(NS(=O)(=O)c2cc(Cl)ccc2Cl)n1`, the inhibition was -18.2%.

Regarding `Cc1cc(CNC(=O)c2cccc([N+](=O)[O-])c2C)c2ccccc2n1`, the inhibition was 31.5%.

Take `CN(Cc1ccccc1)c1ncnc2ccc(Br)cc12`: the inhibition is 20.7%.

For the molecule `CC(NC(=O)C1CCCO1)c1ccccc1` (stereo not given), the inhibition is 3.6%.

For the molecule `CNC(=O)COC(=O)c1c2c(nc3ccccc13)CCC2`, the inhibition is 4.8%.

Turning to `O=C(N/N=C/c1ccc([N+](=O)[O-])o1)c1cc2c(ccc3ccccc32)o1`, the inhibition is 12.1%.

Turning to `COc1ccc(/C=C/C(=O)Oc2ccc(C)cc2)cc1`, the inhibition was 7.2%.

As for `COC(=O)c1ccc(NC(=O)c2ccccc2NS(C)(=O)=O)cc1`, the inhibition was 6.5%.

On to `CC(=O)CSc1ncnc2sc3c(c12)CCC3`, for which the inhibition is 12.6%.

As for `O=C(OC1CCCCC1)c1ccc(NC(=O)c2ccco2)cc1`, the inhibition is -39.4%.

`CCN(CC)c1ccc(S(=O)(=O)N2CCOCC2)cc1NC(=O)CN1CCN(Cc2ccccc2)CC1`: the inhibition was -7.9%.

Take `O=C(N/N=C/c1cccc(O)c1)C(=O)N1CCCCCC1`: the inhibition was 8.2%.

Turning to `Cc1ccc(Sc2ccc(NC(=O)CCl)cc2)cc1C`, the inhibition is 0.9%.

In the case of `Cc1ccc(NC(=S)N2CCC(NC(=O)c3ccc(C)cc3)CC2)cc1`, the inhibition is -13.6%.

In the case of `O=C(c1ccco1)N1CCCC(c2nc3c(nnn3Cc3c(Cl)cccc3Cl)c(=O)[nH]2)C1` (stereo not given), the inhibition is -43.2%.

With `Cc1ccc(S(=O)(=O)NCc2ccc(C(=O)N3CCCC3)cc2)cc1`, the inhibition is -3.3%.

With `Cc1ccc(C(=O)N2CCCC(Nc3ccc(C)c(C)c3)C2)c(=O)[nH]1` (stereo not given), the inhibition was 9.6%.

In the case of `CCCCN1C=CC(=C2N=c3cccc([N+](=O)[O-])c3=N2)C=C1`, the inhibition is 7.8%.

Consider `Oc1c(Br)cc(Br)cc1CNc1nccs1`, for which the inhibition is 57% (active).

Consider `O=C(O)CCC(=O)N1N=C(c2ccco2)CC1c1cccs1` (stereo not given), for which the inhibition was 12.1%.

Consider `Cc1cc(/C=N/Nc2nc(N)ncc2[N+](=O)[O-])c(C)n1-c1cccc(C(F)(F)F)c1`, for which the inhibition is -78.1%.

Turning to `Nc1ccc(-c2nc3c(Cl)c(N)ccc3[nH]2)cc1`, the inhibition was -6.6%.

`CCOC(=O)Cc1nnc2c(Nc3ccc(Cl)cc3)nc3nonc3n12`: the inhibition is 14.5%.

Regarding `CCN1CCN(S(=O)(=O)c2cc(OCC(=O)NC3CCCCC3)c(C)cc2Cl)CC1`, the inhibition was 35.8%.

On to `O=C(NC1CCCCC1)C(c1ccc(O)cc1)N(C(=O)c1cnccn1)c1cccc(F)c1` (stereo not given), for which the inhibition is 3.4%.

On to `O=C(c1cnccn1)N1CCc2c([nH]c3ccccc23)C1c1cccc(Cl)c1` (stereo not given), for which the inhibition is -198%.

Take `COc1cc(/C=C2\SC(=O)N(CCN)C2=O)ccc1OS(=O)(=O)c1cc(C)ccc1C`: the inhibition is -1.9%.

On to `O=C(CCCn1c(=S)[nH]c2cc3c(cc2c1=O)OCO3)N1CCN(c2ccccc2)CC1`, for which the inhibition is 12.2%.

Turning to `Cc1sc2ncnc(NCC(c3ccccc3)N(C)C)c2c1C` (stereo not given), the inhibition was 10.2%.

Regarding `O=C1CC(N2CCN(C/C=C/c3ccccc3)CC2)C(=O)N1Cc1cccs1` (stereo not given), the inhibition was 7.5%.

As for `Cc1ccc2c(C)c(C(=O)Nc3c(C)n(C)n(-c4ccccc4)c3=O)oc2c1C`, the inhibition is 22.4%.

For `COc1ccc(N(CC(=O)NCCC2=CCCCC2)S(=O)(=O)c2ccccc2)c(OC)c1`, the inhibition was 1.9%.

For `COc1ccc(/C=C/C(=O)Nc2ccccc2C(F)(F)F)cc1`, the inhibition was -25.4%.

As to `CC(C)NC(=O)NC(=O)COC(=O)c1c2c(nc3ccccc13)CCC2`, the inhibition was 51.1% (active).

As to `CCOc1cc(/C=C2\NC(=S)N(C)C2=O)ccc1OCc1ccc(C(=O)O)cc1`, the inhibition was -3%.

Take `O=C(COc1ccc2c3c(c(=O)oc2c1)CCCC3)N[C@@H](Cc1ccccc1)C(=O)O`: the inhibition is 9.1%.

Turning to `CCN1C(=O)/C(=C/c2ccc(OCc3ccc(C(=O)O)cc3)c(Cl)c2)NC1=S`, the inhibition was 57.5% (active).

On to `Cc1cc(C(=O)CN2C(=O)C3CC=CCC3C2=O)c(C)n1-c1ccccc1` (stereo not given), for which the inhibition is -109%.

As for `Cc1ccc(C(=O)Nc2cnc3ccccc3c2)cc1`, the inhibition is 54.2% (active).

Regarding `N#Cc1c(-c2ccccc2)nc(SCc2ccc(Cl)cc2)[nH]c1=O`, the inhibition was 24.8%.

As for `O=[N+]([O-])c1cccc2ccc(/C=C/c3cccc(Br)c3)nc12`, the inhibition was -19%.

With `O=C(CSc1nc2ccccc2[nH]1)NCc1ccccc1`, the inhibition was -35%.

On to `CCOc1ccc(N(C)c2ccc(/C=C3/SC(=S)NC3=O)cc2)cc1`, for which the inhibition was -2.9%.

With `C(=N\Nc1ccc2ccccc2n1)/c1ccc2c(c1)OCCO2`, the inhibition was 67.8% (active).

On to `Cc1cc(N2CCN(c3nc(-c4ccc([N+](=O)[O-])cc4)cs3)CC2)c2ccccc2n1`, for which the inhibition is 15.6%.

On to `C=C1CCC[C@]2(C)C[C@H]3OC(=O)C(CNC(C)(CO)CO)[C@H]3CC12` (stereo not given in full), for which the inhibition is 3.4%.

Turning to `COc1ccc(Cn2c(=O)[nH]c3cc(C(=O)N4CCN(c5ccccn5)CC4)ccc3c2=O)cc1`, the inhibition was 3%.

With `C=CCn1c(C)cc(C2=NNC(=NC(C)(C)C)SC2)c1C`, the inhibition was 63.3% (active).

With `CCc1ccc(NC(=S)N(Cc2cccnc2)Cc2ccco2)cc1`, the inhibition was 6.5%.

Regarding `Cc1cccnc1CCNC(=O)c1ccc(OC2CCN(Cc3ccccn3)CC2)cc1`, the inhibition is 2.1%.

`Cn1[nH]c(=O)c(Cl)c(Cl)c1=O`: the inhibition was 10.7%.

Turning to `Cc1ccc2nc(-c3ccc(O)c(O)c3)cn2c1`, the inhibition was -51.7%.

As for `CCCSc1nnc(CSc2nc3ccccc3s2)n1-c1ccccc1`, the inhibition was 2.7%.

As for `CC(C)(C)c1ccc(C(=O)OC/C(O)=C(\C#N)c2nc3ccccc3s2)cc1`, the inhibition was 30.1%.

Turning to `O=S(=O)(c1ccc(F)cc1)N1CCN(Cc2ccccn2)CC1`, the inhibition was 8.3%.

For `Cc1sc2ncnc(NC3CCN(Cc4ccccc4)CC3)c2c1C`, the inhibition was 36.9%.

Turning to `C=CCNC(=O)c1c(Cl)cccc1Cl`, the inhibition is 11.9%.

Regarding `Cc1ccc(C2CC(c3cccs3)=NN2C(=O)CCl)cc1` (stereo not given), the inhibition was 37.3%.

As to `O=C(Nc1ccc(C(=O)OC2CCCCC2)cc1)c1ccncc1`, the inhibition is 61.2% (active).

With `O=C(Nc1cc(S(=O)(=O)N2CCCC2)ccc1OCC(F)(F)F)c1ccccc1F`, the inhibition was 6.6%.

For the molecule `COc1ccc(CNCCNC(=O)c2nonc2N)cc1OC`, the inhibition is 11.4%.

Consider `N#Cc1c2n(c3c(=O)n(Cc4ccccc4Cl)cnc13)CCCCC2`, for which the inhibition is 16.9%.

With `Cc1ccc(S(=O)(=O)N/N=C\c2ccc([N+](=O)[O-])o2)cc1`, the inhibition was 13.4%.

Regarding `COc1ccc(S(=O)(=O)N(C)C(C)CCc2ccco2)cc1` (stereo not given), the inhibition is -3.3%.

In the case of `C=C(C)COc1ccc(-c2nc(N)nc(C)c2-c2ccc(OC)cc2)c(O)c1`, the inhibition is 20.5%.
